Assay [1] can be described thus: BSK_3C_SRB: Viability Assessment in the BioMAP Diversity Plus: 3C Assay (AID 2283023).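 Further: fitted both ways against DMSO so a hit may be signal rise or drop.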 The settings on record: primary human endothelial cells (HUVEC). The gist of the method:
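Human umbilical vein endothelial cells in the 3C system, treated 24 h. Total protein measured by 0.1% sulforhodamine B staining after 10% TCA fixation, read at 560 nm; bidirectional fit versus DMSO.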

Read-out in assay [2]: Matrix Metallopeptidase 1 (MMP1), MMP1 (gene 4312)
Kind of assay: BSK_BE3C_MMP1: BioMAP Diversity Plus: BE3C Assay for Matrix Metallopeptidase 1 (MMP1) Biomarker Activity (AID 2283024). Particulars: primary human bronchial epithelial cells; actives raise or lower the signal. The gist of the method: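 In this multiplexed primary-cell system, human bronchial epithelium received chemicals for 24 h before an ELISA for MMP1. Values reflect bidirectional fits normalised to the DMSO baseline.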

Assay [3] can be described thus: BSK_3C_Vis: BioMAP Diversity Plus: 3C Assay for Morphology Visualization (AID 2283025).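 Further: fitted both ways so gain or loss versus DMSO counts.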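 On AC50: light microscopy image of cell morphology used as background control.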 The settings on record: primary human endothelial cells (HUVEC). The gist of the method: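 Light-microscopy morphology readout, 24 h exposure, human primary umbilical vein endothelium; analysed relative to DMSO with bidirectional fitting.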
Read-out in assay [4]: Pselectin, SELP (gene 6403)
Kind of assay: BSK_4H_Pselectin: BioMAP Diversity Plus: 4H Assay for Pselectin Biomarker Activity (AID 2283026). Particulars: primary human endothelial cells (HUVEC); actives raise or lower the signal. The method, boiled down:
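Bidirectional fits against DMSO gave the endpoint. Cells: primary human umbilical vein endothelium, chemical-treated for 24 h before ELISA detection of P-selectin.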

The nature of assay [5]: BSK_4H_SRB: Viability Assessment in the BioMAP Diversity Plus: 4H Assay (AID 2283027).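 Further: cells exposed to compound for 24 h before staining.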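 On AC50: curves fitted both ways versus DMSO so AC50 may be loss or gain.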 The settings on record: primary human endothelial cells (HUVEC). The method, boiled down:
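Cytotoxicity read-out in primary human endothelial cells: after 24 h compound exposure, cells were TCA-fixed (10%), stained with 0.1% SRB and absorbance taken at 560 nm. Values fitted in both directions relative to DMSO.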

A short description of assay [6]: BSK_BE3C_SRB: Viability Assessment in the BioMAP Diversity Plus: BE3C Assay (AID 2283028).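 On AC50: fitted both ways so AC50 may mark signal gain or loss versus DMSO.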 Particulars: primary human bronchial epithelial cells. The gist of the method:
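Human bronchial epithelial primary cells in confluent culture, 24 h after chemical dosing; total protein by 0.1% SRB staining after 10% TCA fixation, read at 560 nm. Bidirectional fitting versus DMSO baseline.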

Read-out in assay [7]: Thrombomodulin, THBD (gene 7056)
In words: BSK_3C_Thrombomodulin: BioMAP Diversity Plus: 3C Assay for Thrombomodulin Biomarker Activity (AID 2283029). Particulars: primary human endothelial cells (HUVEC); actives raise or lower the signal. The gist of the method: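 In a multiplexed primary-cell system, human umbilical vein endothelium received chemical and was assayed 24 h later for thrombomodulin by ELISA. Parallel cultures were SRB-stained (0.1% SRB after 10% TCA fixation, read at 560 nm) to flag cytotoxicity.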

Read-out in assay [8]: Urokinase-type plasminogen activator receptor (uPAR), PLAUR (gene 5329)
In words: BSK_4H_uPAR: BioMAP Diversity Plus: 4H Assay for Urokinase-type plasminogen activator receptor (uPAR) Biomarker Activity (AID 2283030). The settings on record: primary human endothelial cells (HUVEC); actives raise or lower the signal. The method, boiled down: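 Human umbilical vein endothelial cells in the 4H system, 24 h after chemical dosing. Cell-surface uPAR measured by ELISA, fitted in both directions versus DMSO; cytotoxicity checked by SRB total protein in parallel cultures.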

Read-out in assay [9]: Vascular endothelial growth factor receptor 2 (Homo sapiens) (UniProt P35968)
In words: BSK_4H_VEGFRII: BioMAP Diversity Plus: 4H Assay for Vascular endothelial growth factor receptor 2 (VEGFR2) Biomarker Activity (AID 2283031).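 On AC50: cell-surface VEGFR2 protein level quantified by ELISA.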 The settings on record: primary human endothelial cells (HUVEC); actives raise or lower the signal. The method, boiled down: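 Primary human umbilical vein endothelial cells (4H system), 24 h exposure; cell-surface VEGFR2 measured by ELISA. Bidirectional fitting versus DMSO; cytotoxicity checked in parallel by SRB total-protein staining.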

Read-out in assay [10]: Human Leukocyte Antigen - DR isotype (HLADR), HLA-DRA (gene 3122)
In words: BSK_BE3C_HLADR: BioMAP Diversity Plus: BE3C Assay for Human Leukocyte Antigen - DR isotype (HLADR) Biomarker Activity (AID 2283032). Particulars: primary human bronchial epithelial cells; actives raise or lower the signal. The gist of the method: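 BioMAP BE3C format: human bronchial epithelium, 24 h compound treatment, ELISA detection of HLA-DR, with bidirectional analysis relative to DMSO.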

From PubChem BioAssay (EPA / NIEHS) come the findings set out here.

Some compounds were tested as several samples or in several runs, with calls that do not always agree. The source made the active and inactive calls. How the source made its calls: active means hit-call score of the fitted dose curve at least 0.9, where 1 is the maximum; inactive means score below 0.9.

With `OC(Cc1ccccc1Cl)(Cn1[nH]cnc1=S)C1(Cl)CC1` (stereo not drawn), the AC50 in [1] was 32 µM (active); in assay [4] it was 20 µM (active); in [5], 27.8 µM (active); in assay [8], 20 µM (active); in assay [9], 20 µM (active); in assay [10], 20 µM (active). Besides, the result in assay [2], in [3], in assay [6] and in [7] was inactive.
In the case of `CCC(C)(C#N)N=NC(C)(C#N)CC` (stereo not drawn), the result in assay [1], in assay [2], in assay [3], in [4], in assay [5] and in assay [6] was inactive. Moreover, the outcome in assay [7], in [8] and in assay [10] was inactive.
In the case of `Cc1cc(Cl)ccc1N`, the outcome in assay [1], in assay [2], in assay [3], in assay [4], in [5] and in [6] was inactive. The outcome in [7], in assay [8] and in assay [10] was inactive.
Consider `CC1(C)[C@H](C(=O)O[C@H](C#N)c2cccc(Oc3ccccc3)c2)[C@@H]1/C=C(\Cl)C(F)(F)F`, for which the result in [1], in assay [2], in assay [4], in assay [5], in [6] and in assay [7] was inactive. Moreover, the result in assay [8], in [9] and in assay [10] was inactive. Further, the AC50 was 0.0142 µM (active) in assay [2] and 0.0141 µM (active) in assay [10].
With `Clc1cccc(Cl)c1Cl`, the result in [1], in assay [2], in assay [3], in [4], in assay [5] and in [6] was inactive. The outcome in assay [7], in assay [8], in [9] and in assay [10] was inactive.
For `C=CC(Cl)CCl` (stereo not drawn), the outcome in assay [1], in assay [2], in assay [4], in [5], in [6] and in assay [7] was inactive. Moreover, the result in assay [8], in assay [9] and in assay [10] was inactive.
`CCOP(=S)(OCC)OP(=S)(OCC)OCC`: the AC50 was 26.6 µM (active) in assay [1]; 37.5 µM (active) in assay [3]; 31.2 µM (active) in [4]; 20 µM (active) in assay [5]; 32.3 µM (active) in assay [8]. In addition, the outcome in assay [2], in assay [6], in assay [7] and in assay [10] was inactive.
For `CCCCCCCCCCCCc1cccc(S(=O)(=O)O)c1`, the result in assay [1], in [3], in [4], in assay [5], in [7] and in [8] was inactive. Further, the AC50 in [2] was 28.8 µM (active); in assay [6], 26.9 µM (active); in [10], 17.6 µM (active).
Regarding `OCCN(CCO)CCO`, the outcome in [1], in assay [2], in [3], in assay [4], in assay [5] and in assay [6] was inactive. Also, the outcome in assay [7], in [8] and in assay [10] was inactive.
Take `CCOC(=O)CC(=O)CCl`: the result in assay [1], in [2], in assay [3], in assay [5], in [6] and in assay [8] was inactive. Further, the values for the AC50 in assay [4], in assay [7] and in assay [10] were 11 µM (active), 4.35 µM (active) and 20 µM (active), respectively.
Turning to `O=C(Cc1ccccc1)OCCc1ccccc1`, the outcome in assay [1], in assay [2], in assay [4], in assay [5], in [6] and in [7] was inactive. Further, the outcome in [8] and in [10] was inactive. The AC50 in assay [4] is 2.34 µM (active).
As for `CN(C)C(=S)S`, the outcome in assay [1], in assay [3], in assay [4], in assay [5], in [6] and in assay [7] was inactive. Further, in [8], the outcome was inactive. For the same compound, the AC50 in assay [2] is 13.2 µM (active); in assay [10] it was 25.1 µM (active).
Regarding `CCN(CC)C(=O)C(Cl)=C(C)OP(=O)(OC)OC`, the result in assay [1], in [2], in assay [4], in [5], in assay [6] and in assay [7] was inactive. Further, the result in [8], in assay [9] and in [10] was inactive.
Consider `CC(C)=CC1C(C(=O)OCc2cccc(Oc3ccccc3)c2)C1(C)C` (stereo not drawn), for which the AC50 in assay [1] is 26.7 µM (active); in assay [3], 37.6 µM (active). Besides, the result in assay [2], in assay [4], in assay [5], in assay [6], in assay [7] and in [8] was inactive. For the same compound, in assay [10], the result was inactive.
Regarding `OC(Cc1ccccc1Cl)(Cn1cncn1)C1(Cl)CC1` (stereo not drawn), the result in assay [1], in assay [2], in assay [4], in assay [5], in assay [6] and in assay [7] was inactive. Besides, the outcome in assay [8], in [9] and in assay [10] was inactive.
Regarding `C#CCOC(=O)/C=C(C)/C=C/CC(C)CCCC(C)C` (stereo not drawn), the AC50 is 32.1 µM (active) in assay [1], 20 µM (active) in assay [4], 33.2 µM (active) in assay [5] and 31.5 µM (active) in assay [9]. Further, the result in assay [2], in assay [6], in [7], in [8] and in assay [10] was inactive.

Broadly, the AC50 is the concentration at which the activity in the assay is half-maximal.
